The supplement of paper PMC9135407
“And” between values parts separate entries of the source, which are not always exact repeats. Equal entries are not always repeated. Structures can show the parent of a compound that is named as a salt. The campaign covered roughly 5,800 compounds. About 620 (11%) showed activity. For the sample, actives were picked, then their nearest neighbours and some compounds at random. Values without a mark were called inactive.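 The calls were made as follows: active = score above a cut-off or among the top three wells of a plate; in these data no inactive exceeds 0.85.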

Test system: primary human hepatic stellate cells (donor 1)
Assay: scaled lipid accumulation score (0 = DMSO-like, 1 = nortriptyline-like); higher = stronger HSC inactivation (lipid re-accumulation), active = hit call of the paper
Conditions: 48 h
Protocol: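 Primary lipid accumulation screen in primary human hepatic stellate cell myofibroblasts (donor 1, passage 8) in 384-well plates. 100 nL of library compound was pin-transferred into 30 µL medium in duplicate, and cells were treated for 48 h. The 'Scaled' score combines distance from plate baseline, toxicity and reproducibility penalties, and is normalised to nortriptyline (positive) and DMSO (negative) controls on each plate. A hit is defined as scaled >0.85 or among the top 3 wells per plate.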

[1] = library stock concentration: 10 mM
[2] = library stock concentration: 3.33 mM
[3] = library stock concentration: 1 mM

With `Cl.O[C@H](CNC[C@@H](O)[C@H]1CCc2cc(F)ccc2O1)[C@@H]1CCc2cc(F)ccc2O1` [Nebivolol hydrochloride] the “scaled lipid accumulation score” value [1] was 0.861 (active).

`OC(CNCC(O)C1CCc2cc(F)ccc2O1)C1CCc2cc(F)ccc2O1` (stereo not given) [Nebivolol] was tested, and the “scaled lipid accumulation score” value [2] was 0.769 and the “scaled lipid accumulation score” value [1] was ≤ 0.

`CCCCCC(=O)/C=C/[C@@H]1[C@H](C/C=C\CCCC(=O)O)[C@H](O)C[C@H]1O` [8-iso-15-keto Prostaglandin F2.beta.] was tested, and the “scaled lipid accumulation score” value [3] was ≤ 0.

`COC(=O)c1ccc(O)c2nc3c(C=O)c(O)cc(O)c3nc12` [Lomofungin] was tested, and the “scaled lipid accumulation score” value (library stock concentration: 6.4 mM) was ≤ -0.006.

`COc1[nH]c2ccc(F)cc2c1C(=O)OCC1CCN(CCNS(C)(=O)=O)CC1.NS(=O)(=O)O` was tested, and the “scaled lipid accumulation score” value [1] was 0.298.

In the case of `Cn1cc(C(=O)OCC2CCN(CCNS(C)(=O)=O)CC2)c2ccccc21` [listing 1 of 2 here], the “scaled lipid accumulation score” value [1] was 0.925 (active).

In the case of `Cn1cc(C(=O)OCC2CCN(CCNS(C)(=O)=O)CC2)c2ccccc21` [listing 2 of 2 here], the “scaled lipid accumulation score” value [1] was 0.41.

`C/C=C1\[C@H]2C=C(C)C[C@]1(N)c1ccc(=O)[nH]c1C2` was tested, and the “scaled lipid accumulation score” value [1] was ≤ 0.

For `C/C=C1\[C@H]2C=C(C)C[C@]1(N)c1ccc(=O)[nH]c1C2` [(-)-Huperzine A], the “scaled lipid accumulation score” value (library stock concentration: 20.6 mM) was 0.185.

In the case of `CC(C)(C)C(=O)Nc1ccccc1` [N-Pivaloylaniline], the “scaled lipid accumulation score” value [3] was 0.066.

In the case of `CC(C)=CCC/C(C)=C/CC/C(C)=C/CC[C@]1(C)CCc2cc(O)cc(C)c2O1` [.delta.-Tocotrienol], the “scaled lipid accumulation score” value [3] was ≤ 0.

`CC(C)[C@@H]1NC(=O)[C@H](Cc2ccccc2)NC(=O)[C@@H](CC(=O)O)NC(=O)CNC(=O)[C@H](CCCN=C(N)N)NC1=O` [Cyclo [Arg-Gly-Asp-D-Phe-Val]] was tested, and the “scaled lipid accumulation score” value (library stock concentration: 8.7 mM) was ≤ -0.003.

With `CN[C@H]1CC[C@@H](c2ccc(Cl)c(Cl)c2)c2ccccc21` [Sertraline hydrochloride] the “scaled lipid accumulation score” value (library stock concentration: 5.8 mM) was 0.777 and the “scaled lipid accumulation score” value [1] was ≤ -0.055 and 0.281 and 0.318.

For `CN[C@H]1CC[C@@H](c2ccc(Cl)c(Cl)c2)c2ccccc21` [Sertraline HCl], the “scaled lipid accumulation score” value [2] was 0.103 and the “scaled lipid accumulation score” value [1] was 0.033.

For `CN[C@H]1CC[C@@H](c2ccc(Cl)c(Cl)c2)c2ccccc21` [Sertraline] [listing 1 of 2 here], the “scaled lipid accumulation score” value [1] was 0.147 and 0.63.

In the case of `CN[C@H]1CC[C@@H](c2ccc(Cl)c(Cl)c2)c2ccccc21` [Sertraline] [listing 2 of 2 here], the “scaled lipid accumulation score” value was 1.23 (active).

In the case of `CC(C)[C@H](NC(=O)CNC(=O)OC(C)(C)C)C(=O)N[C@H](C=O)C(C)C`, the “scaled lipid accumulation score” value (library stock concentration: 14 mM) was 0.022.

For `COc1ccc2c3c([nH]c2c1)[C@H]1C[C@H]2[C@H](C[C@@H](O)[C@H](OC)[C@H]2C(=O)O)CN1CC3` [Reserpinic acid hydrochloride], the “scaled lipid accumulation score” value was ≤ 0.

In the case of `COC(=O)[C@H]1[C@H]2C[C@@H]3c4[nH]c5cc(OC)ccc5c4CCN3C[C@H]2C[C@@H](OC(=O)/C=C/c2cc(OC)c(OC)c(OC)c2)[C@@H]1OC` [Rescinnamin], the “scaled lipid accumulation score” value was 0.478.

With `CCOC(=O)Oc1c(OC)cc(C(=O)O[C@@H]2C[C@@H]3CN4CCc5c([nH]c6cc(OC)ccc56)[C@H]4C[C@@H]3[C@H](C(=O)OC)[C@H]2OC)cc1OC` [Syrosingopine] the “scaled lipid accumulation score” value was 0.248.

`COC(=O)[C@H]1[C@H]2C[C@@H]3c4[nH]c5cc(OC)ccc5c4CCN3C[C@H]2C[C@@H](OC(=O)c2cc(OC)c(OC)c(OC)c2)[C@@H]1OC` [Reserpine] [listing 1 of 3 here] was tested, and the “scaled lipid accumulation score” value [1] was 0.944 (active).

For `COC(=O)[C@H]1[C@H]2C[C@@H]3c4[nH]c5cc(OC)ccc5c4CCN3C[C@H]2C[C@@H](OC(=O)c2cc(OC)c(OC)c(OC)c2)[C@@H]1OC` [Reserpine] [listing 2 of 3 here], the “scaled lipid accumulation score” value [1] was 1.18 (active).

For `COC(=O)[C@H]1[C@H]2C[C@@H]3c4[nH]c5cc(OC)ccc5c4CCN3C[C@H]2C[C@@H](OC(=O)c2cc(OC)c(OC)c(OC)c2)[C@@H]1OC` [Reserpine] [listing 3 of 3 here], the “scaled lipid accumulation score” value was ≤ 0 and the “scaled lipid accumulation score” value [1] was 0.574 and 0.771.

With `CC1/C=C/C=C/C=C/C=C/C=C/C=C/C=C/C(OC2O[C@H](C)[C@@H](O)[C@H](N)[C@@H]2O)CC(O)C(C(=O)O)C(O)CC(=O)CC(O)CC(O)CC(O)CC(=O)CCCC(=O)CC(=O)OC1C(C)CC(C)C(O)CC(=O)c1ccc(N)cc1` (stereo not given in full) the “scaled lipid accumulation score” value [1] was ≤ 0.

`CCN(CC)CC1CCCCN1CC(=O)N1c2ccccc2C(=O)Nc2cccnc21` (stereo not given) was tested, and the “scaled lipid accumulation score” value [1] was ≤ 0 and ≤ -0.006.

`CCCCC/C=C\CC1OC1C/C=C\C/C=C\CCCC(=O)O` (stereo not given) was tested, and the “scaled lipid accumulation score” value (library stock concentration: 100 uM) was ≤ -0.021.

With `O=C(O)CCC/C=C\C[C@@H]1[C@@H](/C=C/[C@@H](O)COc2ccccc2)[C@H](O)C[C@@H]1O` [16-phenoxy tetranor Prostaglandin F2.alpha.] the “scaled lipid accumulation score” value [3] was ≤ 0.

`CCN1CCN(c2ccc(Nc3cc(N(C)C(=O)Nc4c(Cl)c(OC)cc(OC)c4Cl)ncn3)cc2)CC1` was tested, and the “scaled lipid accumulation score” value (library stock concentration: 80 uM) was ≤ -0.009, the “scaled lipid accumulation score” value (library stock concentration: 400 uM) was ≤ -0.009 and the “scaled lipid accumulation score” value (library stock concentration: 2 mM) was 0.01. For the same compound, the “scaled lipid accumulation score” value [1] was 0.291.
